In PubChem BioAssay (NCATS):
Results filed as inconclusive are left out. Activity calls are given as the source filed them. Unless noted, calls come from the whole dose curve; as a rule, active = well fitted curve in the direction sought with a large enough effect; inconclusive = small, poorly fitted or top-dose-only effect, or another doubt; inactive = no such curve, though single readings can be large; an effect the other way counts as inactive or inconclusive.

Key:
[1] = P-glycoprotein substrates identified in KB-8-5-11 adenocarcinoma cell line, qHTS therapeutic library screen (AID 1346987); note: nearly all actives have a fitted effect of over 65% in size; note: potency is the fitted concentration of half-maximal effect
In short: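 KB-8-5-11: colchicine-selected sub-line of KB-3-1 over-expressing P-gp; assay medium lacked colchicine. 72 h drug exposure at 37 degree C, CellTiter-Glo.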

[2] = tested on: Zika virus NS2B-NS3 protease (unlinked complex); test: Primary screen GU Rhodamine qHTS for Zika virus inhibitors: Unlinked NS2B-NS3 protease assay (AID 1347159); note: nearly all actives have a fitted effect of over 60% in size; note: potency is the fitted concentration of half-maximal effect
In short: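 A qHTS format was used, with compound concentrations ranging up to 114 microM. Each compound was preincubated with 25 nM NS2B-NS3 protease, and the substrate was then added at 1.5 microM. Curves were fitted with a 4-parameter Hill model.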

[3] = Primary qHTS for inhibitors of nuclear receptor binding SET domain protein 2 (NSD2) in an RCH-ACV wild type WT cells (2C) (AID 1645877); note: nearly all actives have a fitted effect of over 70% in size; note: potency is the fitted concentration of half-maximal effect
[4] = Primary redox qHTS assay for identification of artifact compounds. (AID 1845223);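 note: 0% = DMSO and 100% = reference compound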
In short: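 Amplex Red (25 uM) and HRP (250 mU/mL) in HBSS, with compounds for 15 min, then 250 uM DTT for 30 min, room temperature, dark. Fluorescence 525/598 nm read; normalized to DMSO and 10 uM DA3003; Hill fit.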

NIH3T3 = test: Cytotoxic Profiling of Annotated Libraries Using Quantitative High-Throughput Screening (AID 1296008); conditions: Five cell lines viability, CellTiter-Glo ATP luminescence, 48-72 h; max response: active compounds read low; note: nearly all actives have a fitted effect of over 60% in size; note: potency is the fitted concentration of half-maximal effect; for max response: % is set by controls: 0 for no effect and ±100 for the full control effect
In short: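 Cytotoxicity was measured as CellTiter-Glo ATP luminescence, read after 10 min at room temperature. Compound treatment of the cells lasted 48 or 72 hr at 37 degrees Celsius in a qHTS format.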

HACAT = test: qHTS assay to identify novel small-molecules to repurpose for Merkel cell carcinoma treatment (AID 1296009); conditions: MCC and control cell lines, CellTiter-Glo viability, 72 h; at 44.8 µM (top of the series) unless noted; note: nearly all actives have a fitted effect of over 60% in size
In short: (§1)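 After compound transfer in DMSO, plates were kept 72 hr at 37 degree celsius. Luminescent ATP signal from CellTiter-Glo served as viability measure, normalized against DMSO and no-cell controls.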

CAOV3 = test: Primary qHTS to identify gynecologic anti-cancer compounds using libraries of approved drugs and bioactive compounds (AID 1345084); conditions: Gynecologic cancer cell panel viability, ATPlite luminescence, 48 h; series mostly up to 57.5 µM; note: nearly all actives have a fitted effect of over 55% in size; note: potency is the fitted concentration of half-maximal effect
In short: (§2)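 Luminescence from the ATPlite ATP-monitoring reagent indicates viable cell number; lower signal means cytotoxicity. Cells received compound 16 h after seeding and were exposed for 48 h across five concentrations.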

HeLa = test: as above; conditions: Gynecologic cancer cell panel viability, ATPlite luminescence, 48 h; series mostly up to 57.5 µM
In short: as §2

JEG-3 = test: as above; conditions: Gynecologic cancer cell panel viability, ATPlite luminescence, 48 h; series mostly up to 57.5 µM
In short: as §2

SKOV3 = test: as above; conditions: Gynecologic cancer cell panel viability, ATPlite luminescence, 48 h; series mostly up to 57.5 µM
In short: as §2

[5] = P-glycoprotein substrates identified in KB-3-1 adenocarcinoma cell line, qHTS therapeutic library screen (AID 1346986); note: nearly all actives have a fitted effect of over 60% in size
In short: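 Counter-screen: cherry-picked hits retested in the KB pair and in HEK-293 pcDNA/MDR-19 cells ± tariquidar. Primary screen used 72 h CellTiter-Glo viability in KB-3-1 and KB-8-5-11.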

[6] = target: Cytochrome P450 2D6 (Homo sapiens) (UniProt P10635); test: Cytochrome P450 family 2 subfamily D member 6 (CYP2D6) small molecule antagonists: luciferase biochemical (cell-free) qHTS assay (AID 1645840; active = well fitted curve in the direction sought with a large enough effect in the repeat runs; an effect the other way counts as inactive or inconclusive; note: % is set by controls: 0 for no effect and ±100 for the full control effect; nearly all actives have a fitted effect of over 55% in size)
Chain of Cytochrome P450 2D6 (Homo sapiens) (P10635 whole entry, looked up): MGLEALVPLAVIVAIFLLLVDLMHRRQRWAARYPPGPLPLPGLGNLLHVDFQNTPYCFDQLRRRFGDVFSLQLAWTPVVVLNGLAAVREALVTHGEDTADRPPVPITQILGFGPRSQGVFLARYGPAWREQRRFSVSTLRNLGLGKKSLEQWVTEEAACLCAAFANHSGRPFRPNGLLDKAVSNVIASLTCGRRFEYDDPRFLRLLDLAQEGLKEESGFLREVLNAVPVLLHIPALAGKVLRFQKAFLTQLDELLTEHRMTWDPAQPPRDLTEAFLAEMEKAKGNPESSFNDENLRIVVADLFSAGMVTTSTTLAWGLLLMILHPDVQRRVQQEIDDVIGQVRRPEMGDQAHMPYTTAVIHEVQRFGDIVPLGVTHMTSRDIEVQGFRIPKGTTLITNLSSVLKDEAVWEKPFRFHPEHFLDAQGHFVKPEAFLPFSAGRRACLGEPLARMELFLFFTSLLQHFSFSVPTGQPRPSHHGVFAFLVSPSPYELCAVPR
In short: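 P450-Glo luminescent screen: recombinant CYP2D6 enzyme–proluciferin substrate mix preincubated with compound 10 min at room temperature, then NADPH regeneration added for 1 h at room temperature. Detection reagent added for 20 min; luciferin light read as relative luminescence units.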

[7] = target: Cytochrome P450 2C9 (Homo sapiens) (UniProt P11712); test: Cytochrome P450 family 2 subfamily C member 9 (CYP2C9) small molecule antagonists: luciferase biochemical (cell-free) qHTS assay (AID 1645842; active = well fitted curve in the direction sought with a large enough effect in the repeat runs; an effect the other way counts as inactive or inconclusive; note: % is set by controls: 0 for no effect and ±100 for the full control effect; nearly all actives have a fitted effect of over 55% in size)
Chain of Cytochrome P450 2C9 (Homo sapiens) (P11712 whole entry, looked up): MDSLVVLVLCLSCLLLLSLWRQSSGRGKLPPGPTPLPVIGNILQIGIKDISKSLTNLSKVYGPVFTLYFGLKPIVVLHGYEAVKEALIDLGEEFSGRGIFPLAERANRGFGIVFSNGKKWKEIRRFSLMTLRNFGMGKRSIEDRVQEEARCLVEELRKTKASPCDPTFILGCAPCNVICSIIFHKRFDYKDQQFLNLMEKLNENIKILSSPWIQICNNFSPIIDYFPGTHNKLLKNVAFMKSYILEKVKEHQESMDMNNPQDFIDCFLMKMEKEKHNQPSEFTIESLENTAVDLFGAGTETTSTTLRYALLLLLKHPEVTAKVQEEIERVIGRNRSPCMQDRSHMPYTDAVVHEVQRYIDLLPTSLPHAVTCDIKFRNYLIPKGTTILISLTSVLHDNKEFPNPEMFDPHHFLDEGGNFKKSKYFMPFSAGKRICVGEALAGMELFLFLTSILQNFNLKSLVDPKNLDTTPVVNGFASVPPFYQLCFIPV
In short: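 Luminescence, after 20 min with luciferin detection reagent, reflected CYP2C9 turnover during a 1 h NADPH-driven reaction at 37C. Enzyme-substrate mix contained 0.4% bovine serum albumin and was preincubated with compound 10 min at room temperature.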

CRL-7250 = normal cell line; test: qHTS assay to identify novel small-molecules to repurpose for Merkel cell carcinoma treatment (AID 1296009); conditions: MCC and control cell lines, CellTiter-Glo viability, 72 h; series mostly up to 92 µM; note: nearly all actives have a fitted effect of over 60% in size
In short: as §1

C/C=C1/CN2CC[C@]34C(=Nc5ccc(OC)cc53)C2C[C@@H]1C4(CO)C(=O)OC (some centres not stated)
inactive: Potency [1] | Potency [2] | Potency [3] | Potency [4] | max response (NIH3T3) 4.25% | outcome (HACAT) | Potency (CAOV3) | Potency (HeLa) | Potency (JEG-3) | Potency (SKOV3)

COC(=O)C1=COC(C)C2CN3CCC4(C(=O)Nc5ccccc54)C3CC12 (configuration not stated)
inactive: Potency [1] | Potency [2] | Potency [3] | Potency [4] | max response (NIH3T3) -11.4% | Potency (CAOV3) | Potency (HeLa) | Potency (JEG-3) | Potency (SKOV3)

Cc1c(Cl)c(OCC(=O)N2CCN(C)CC2)nc2sc(C(=O)NC3CC3)c(N)c12
inactive: Potency [5] | Potency [1] | Potency [6] | Potency [3] | Potency [4] | max response (NIH3T3) 0.637% | Potency (CAOV3) | Potency (HeLa) | Potency (JEG-3) | Potency (SKOV3)

NC(=O)c1ncn2c1CN=C(c1ccccc1Br)c1cc(F)ccc1-2
inactive: Potency [1] | Potency [2] | Potency [6] | Potency [7] | Potency [4] | max response (NIH3T3) 1.84% | Potency (CAOV3) | Potency (HeLa) | Potency (JEG-3) | Potency (SKOV3)

C=CCN1CCC2(C)c3cc(O)ccc3C[C@H]1[C@H]2C
inactive: Potency [1] | Potency [2] | Potency [3] | Potency [4] | max response (NIH3T3) 1.43% | Potency (CAOV3) | Potency (HeLa) | Potency (JEG-3) | Potency (SKOV3)

Oc1ccc2c3c1O[C@H]1c4[nH]c5c(N=C=S)cccc5c4C[C@@]4(O)[C@@H](C2)N(CC2CC2)CC[C@]314
inactive: Potency [4] | max response (NIH3T3) -11% | outcome (HACAT) | Potency (CAOV3) | Potency (HeLa) | Potency (SKOV3)

CCC(C)(O)C1(C(=O)O)COC(=O)C1 (configuration not stated)
inactive: Potency [5] | Potency [1] | Potency [3] | Potency [4] | max response (NIH3T3) -1.83% | outcome (HACAT) inactive [at 92 µM] | Potency (CAOV3) | Potency (HeLa) | Potency (JEG-3) | Potency (SKOV3)

COc1ccc2c3c4n(c2c1)[C@@H](C=C(C)C)OOC(C)(C)C[C@@H]4N1C(=O)[C@@H]2CCCN2C(=O)[C@]1(O)[C@H]3OCC=C(C)C
inactive: Potency [1] | Potency [2] | Potency [3] | Potency [4] | max response (NIH3T3) 0.42% | Potency (CRL-7250) | Potency (CAOV3) | Potency (HeLa) | Potency (JEG-3) | Potency (SKOV3)

CCC(C)/C=C(C)/C=C/C1=CC2=C(Cl)C(=O)C(C)(OC(C)=O)C(=O)C2=CO1 (configuration not stated)
inactive: Potency [1] | max response (NIH3T3) -56.4% | Potency (CAOV3) | Potency (HeLa) | Potency (JEG-3) | Potency (SKOV3)

C=C1[C@@H](C)[C@H]2[C@H](Cc3ccccc3)NC(=O)[C@]23OC(=O)/C=C/C(=O)CCC[C@@H](C)C/C=C/[C@H]3[C@@H]1O
active: Potency [1] 5800 nM | Potency [3] 459 nM | Potency (NIH3T3) 1160 nM | Potency (CAOV3) 12600 nM | Potency (SKOV3) 25100 nM
inactive: Potency (JEG-3)

CC[C@H]1C[C@@H]2CC[C@@H](O2)[C@@H](C)C(=O)O[C@H](CC)C[C@H]2CC[C@H](O2)[C@H](C)C(=O)O[C@@H](C)C[C@@H]2CC[C@@H](O2)[C@@H](C)C(=O)O[C@H](CC)C[C@H]2CC[C@H](O2)[C@H](C)C(=O)O1
inactive: Potency [2] | Potency [4] | Potency (JEG-3)
active: Potency [1] 968 nM | Potency (NIH3T3) 38.5 nM | Potency (CAOV3) 398 nM | Potency (HeLa) 562 nM | Potency (SKOV3) 251 nM

CO[C@H]1[C@@H](O)[C@@H](C)O[C@@H](O[C@@H]2C=C3C(OC(C)=O)CC4(O)C(CC[C@]5(C)[C@@H](C6=CC(=O)OC6)CC[C@]45O)[C@@]3(C)CC2)[C@@H]1O (some centres not stated)
inactive: Potency [2] | Potency [4] | max response (NIH3T3) -11.7%
active: Potency [1] 193 nM | Potency [3] 85.8 nM | Potency (CAOV3) 501 nM | Potency (HeLa) 501 nM | Potency (SKOV3) 282 nM

COc1cc(O)c2c(c1)/C=C/C[C@@H](O)[C@@H](O)C(=O)CCC[C@H](C)OC2=O
inactive: Potency [2] | Potency [4] | max response (NIH3T3) -5.04% | Potency (CAOV3) | Potency (HeLa) | Potency (JEG-3) | Potency (SKOV3)

COC1CC(O[C@H]2CC[C@]3(C=O)C4CC[C@]5(C)[C@@H](C6=CC(=O)OC6)CC[C@]5(O)[C@@H]4CC[C@@H]3C2)OC(C)C1O[C@@H]1O[C@H](CO)[C@@H](O[C@@H]2O[C@H](CO)[C@@H](O)[C@H](O)[C@H]2O)[C@H](O)[C@H]1O (some centres not stated)
active: Potency [1] 123 nM | Potency [3] 123 nM | Potency (SKOV3) 398 nM
inactive: Potency [2] | max response (NIH3T3) 3.23%

C[C@]12CC[C@H]3[C@@H](CCC4=C/C(=N/OCC(=O)O)CC[C@@]43C)[C@@H]1CC[C@@H]2O
inactive: Potency [5] | Potency [1] | Potency [2] | Potency [4] | max response (NIH3T3) 3.02% | Potency (CAOV3) | Potency (JEG-3) | Potency (SKOV3)

CC1=CC(=O)[C@@H](O)[C@]2(C)C3[C@@H](O)[C@@H]4OC(=O)[C@@H]([C@H]4C)[C@]3(C)C(=O)C[C@@H]12 (some centres not stated)
active: Potency [1] 3210 nM | Potency [3] 2260 nM | Potency (NIH3T3) 3600 nM
inactive: Potency [2] | Potency (CAOV3) | Potency (HeLa) | Potency (JEG-3)

CNc1ccc2oc(C[C@H]3O[C@@]4(CC[C@H]3C)O[C@H](C(C)C(=O)c3ccc[nH]3)[C@H](C)C[C@H]4C)nc2c1C(=O)O (some centres not stated)
inactive: Potency [6]
active: Potency [1] 2060 nM | Potency [2] 11200 nM | Potency [3] 14500 nM | Potency (NIH3T3) 3660 nM | Potency (CAOV3) 22400 nM

CC[C@@H]1C[C@H]2CC[C@H](O2)[C@H](C)C(=O)O[C@@H](C)C[C@@H]2CC[C@@H](O2)[C@@H](C)C(=O)O[C@H](CC)C[C@H]2CC[C@H](O2)[C@H](C)C(=O)O[C@@H](C)C[C@@H]2CC[C@@H](O2)[C@@H](C)C(=O)O1
active: Potency [1] 1930 nM | Potency [3] 21.6 nM | Potency (NIH3T3) 86.2 nM | Potency (CAOV3) 398 nM
inactive: Potency (JEG-3)

CNC(=O)c1cc(C#N)cc(C)c1NC(=O)c1cc(Br)nn1-c1ncccc1Cl
inactive: Potency [2] | Potency [4] | max response (NIH3T3) -18.9% | Potency (CAOV3) | Potency (HeLa) | Potency (JEG-3) | Potency (SKOV3)
